Screening data: PubChem, several laboratories
NALP1 inh = NALP1 inflammasome inhibitors in reconstituted yeast, colorimetric, S. cerevisiae, triplicate retest. S. cerevisiae NALP1/ASC/caspase-1 growth, X-gal OD620, 72 h. inhibition, % at 10 µM. actives 0.61% (n = 280,000). AID 2071, 2009; in the data active means inhibition mostly above about 24%, no sharp cut-off; inactive means mostly below about 32%
EBNA-1 inh = EBNA-1 DNA-binding inhibitors, primary screen, biochemical, fluorescence polarization | inhibition, % at 14.8 µM | actives 0.34% (n = 300,000) | AID 1950, 2009; in the data active means inhibition above about 28%
dFosB act = activators of delta FosB homodimer, primary screen, biochemical, fluorescence polarization, TAMRA-CDK5 oligo, single point | Protein FosB (Mus musculus), P13346 | purified delta FosB; percent of positive-control signal above neutral wells | activation, % at 25 µM | actives 0.99% (n = 340,000) | AID 493131, 2011;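 active means mean activation above about 17%, with every replicate also reaching it, limit read from the data, passing the limit was not always enough; inconclusive means only one of the two conditions met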
Target sequence (P13346 whole entry, looked up): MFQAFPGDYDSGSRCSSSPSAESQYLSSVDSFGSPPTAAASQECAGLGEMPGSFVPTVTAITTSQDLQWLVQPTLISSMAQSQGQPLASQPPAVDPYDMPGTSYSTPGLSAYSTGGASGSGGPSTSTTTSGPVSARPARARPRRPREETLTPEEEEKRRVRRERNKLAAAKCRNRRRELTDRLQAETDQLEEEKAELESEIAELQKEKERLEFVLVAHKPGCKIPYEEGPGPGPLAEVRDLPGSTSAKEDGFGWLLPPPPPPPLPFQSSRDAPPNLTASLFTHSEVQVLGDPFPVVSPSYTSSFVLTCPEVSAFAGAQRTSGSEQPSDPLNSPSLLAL
ZTA counter = counter-screen for EBNA-1 inhibitors: inhibitors of Epstein-Barr virus ZTA; actives 0.15% (n = 320,000); ZTA-DNA binding, fluorescence polarization; P03206; inhibition, % at 11 µM; in the data active means inhibition above about 33%
Target sequence (P03206 whole entry, looked up): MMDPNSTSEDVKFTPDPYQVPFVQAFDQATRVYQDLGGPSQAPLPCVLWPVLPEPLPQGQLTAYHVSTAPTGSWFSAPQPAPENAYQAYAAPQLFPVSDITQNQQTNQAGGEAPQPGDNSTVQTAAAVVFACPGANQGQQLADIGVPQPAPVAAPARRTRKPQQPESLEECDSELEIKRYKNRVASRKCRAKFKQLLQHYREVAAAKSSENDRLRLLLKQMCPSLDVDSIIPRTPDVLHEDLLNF
NLRP3 yeast inh = NALP3 inflammasome inhibitors in reconstituted yeast, primary screen, luminescence, uHTS | Yeast reconstituted NLRP3/ASC/caspase-1, beta-gal luminescence, 24 h | inhibition, % at 10 µM | actives 0.39% (n = 330,000);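 active means inhibition of 50% or more; inactive means inhibition below 50%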
PolyA inh = polyadenylation inhibitors in yeast reporter cells, primary screen, luminescence, S. cerevisiae. S. cerevisiae SKY197-pL101 polyadenylation reporter, beta-gal luminescence; efflux-impaired pdr1/pdr3 knockout yeast; score 100 = 6 SD above DMSO. activity score, % at 12 µM. actives 0.02% (n = 300,000). AID 1875, 2009;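 active means lowest replicate activity score at least 50, where 100 means six control SD above control mean; inconclusive means lowest score under 50 but half or more replicates reach 50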;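 further: yeast exposed to compound for 9 h at 30 °C; higher score means more reporter readthrough which indicates perturbed polyadenylation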
Zta DNA confirm = EBV Zta binding to ZRE DNA, inhibitors, confirmation, biochemical, fluorescence polarization, triplicate; shares compounds with ZTA counter; inhibition, % at 11.1 µM; actives 30% (n = 320); AID 2361, 2010;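 active means mean inhibition across triplicate runs above the hit threshold derived for the original primary screen, cut at about 33% in these data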
EBNA1 counter = EBNA-1 DNA-binding inhibition, counter-screen for ZTA inhibitor project, biochemical, fluorescence polarization. shares compounds with ZTA counter. inhibition, % at 14.8 µM. 320 tested, under 10 active. AID 2362, 2010; call rule not given here
Large screens that a line does not name were inactive (follow-up assays come after a bar, where shown); ! = not active in a repeat. This is a sample that favours compounds with a hit; in the whole collection about 2.2% have one here.

CC(=O)c1cccc(N2C(=O)CC(N3CCN(S(=O)(=O)c4ccc(Cl)cc4)CC3)C2=O)c1 (centres undefined)	none (no result: NALP1 inh, EBNA-1 inh, PolyA inh)
CCN(CC)CCOC(=O)c1ccc(N/C=C(/C#N)c2nc(-c3ccc(OC)cc3)cs2)cc1	dFosB act inconclusive, ZTA counter 47 (no result: NALP1 inh) | Zta DNA confirm inactive | EBNA1 counter inactive
CC(C)C(=O)NNC(=O)c1c(O)c2ccccc2[nH]c1=O	none (no result: NALP1 inh)
OC1COC(c2ccccc2)OC1C(O)C1OC(c2ccccc2)OCC1O (centres undefined)	none (no result: NALP1 inh, EBNA-1 inh, ZTA counter, NLRP3 yeast inh, PolyA inh)
CCOc1ccc(NC(=O)CSc2nccn(-c3ccc4c(c3)OCCO4)c2=O)cc1	ZTA counter 47 (no result: NALP1 inh) | Zta DNA confirm inactive | EBNA1 counter inactive
CCSc1nnc(NC(=O)c2ccccc2)s1	none
O=C(CC(C(=O)O)c1ccc(Cl)cc1Cl)c1ccc(Cl)cc1 (centres undefined)	ZTA counter 33 | Zta DNA confirm inactive | EBNA1 counter inactive
O=C(Nc1cccc(C(=O)N2CCN(c3ccccc3)CC2)c1)c1ccco1	none
CCn1c(CSc2nccn2C)nc2cc(C(=O)O)ccc21	ZTA counter 38 | Zta DNA confirm inactive | EBNA1 counter inactive
O=C(O)CNC(=O)c1ccc(N2CCOCC2)cc1[N+](=O)[O-]	none
C#CCOCCOCCOCCNc1nc(N2CCN(C(=O)CCCCCCCCCCNC(=O)Cn3cc(CCCCCN)nn3)CC2)nc(N2CCN(C(=O)CCCCCCCCCCNC(=O)[C@H]([C@@H](C)CC)n3cc(CCCCCN)nn3)CC2)n1	ZTA counter 83 (no result: NALP1 inh, PolyA inh) | Zta DNA confirm 35 | EBNA1 counter inactive
Cc1ccc(C(=O)OCC(=O)NNC(=O)c2ccc([N+](=O)[O-])cc2)o1	none (no result: NALP1 inh)
CC(=O)Nc1ccc2[nH]c(C)cc(=O)c2c1	ZTA counter 87 | Zta DNA confirm inactive | EBNA1 counter inactive
Cc1ccc([N+](=O)[O-])cc1NC(=O)C1CCN(S(C)(=O)=O)CC1	ZTA counter 49 | Zta DNA confirm inactive | EBNA1 counter inactive
Cc1nn(CC(=O)Nc2ccc(C(=O)N3CCCCC3)cc2)c(=O)c2ccccc12	ZTA counter 35 (no result: NALP1 inh) | Zta DNA confirm inactive | EBNA1 counter inactive
O=C(NCC(c1ccc(F)cc1)N1CCOCC1)c1ccc([N+](=O)[O-])o1 (centres undefined)	none (no result: NALP1 inh, EBNA-1 inh, ZTA counter, PolyA inh)
O=C(Nc1ccc2oc(-c3ccncc3)nc2c1)c1ccc2c(c1)OCO2	ZTA counter 50 (no result: NALP1 inh) | Zta DNA confirm 76 | EBNA1 counter inactive
c1cc2c3c(cccc3c1)NC1(CCC3(CC1)Nc1cccc4cccc(c14)N3)N2	none
O=C(Nc1ccccn1)c1ccc(Cl)c(S(=O)(=O)N2CCc3ccccc32)c1	none (no result: NALP1 inh, EBNA-1 inh, PolyA inh)
COc1ccccc1NC(=O)c1c(O)c2ccccc2[nH]c1=O	none
COC/C=C/C1=CC2=CC(=O)C(C)(OC(=O)c3cnc4ccccc4n3)C(=O)C2=CO1 (centres undefined)	ZTA counter 40 (no result: NALP1 inh, dFosB act) | Zta DNA confirm inactive | EBNA1 counter inactive
Cc1cccc(NC(=O)CSc2nnc(-c3ccc(S(=O)(=O)N4CCCC4)cc3)o2)c1	none
COc1cc(CN2CCN(C(C)C)C(CCO)C2)ccc1OCc1ccccc1 (centres undefined)	none
C#CCOCCOCCOCCNc1nc(N2CCN(C(=O)CCCCCCCCCCNC(=O)Cn3cc(CCCCCN)nn3)CC2)nc(N2CCN(C(=O)CCCCCCCCCCNC(=O)[C@H](CO)n3cc(CCCCCN)nn3)CC2)n1	ZTA counter 50 (no result: NALP1 inh, PolyA inh) | Zta DNA confirm 36 | EBNA1 counter inactive
O=C(Nc1cccc(C(=O)N2CCCCCC2)c1)c1ccco1	ZTA counter 40 | Zta DNA confirm inactive | EBNA1 counter inactive
COc1cc(O)c2c(c1)OC(c1ccc(O)cc1)CC2=O (centres undefined)	ZTA counter 34 | Zta DNA confirm inactive | EBNA1 counter inactive
O=c1c(O)cccc2cc(O)c(O)c(O)c12	ZTA counter 33 | Zta DNA confirm inactive | EBNA1 counter inactive
CC(=O)Nc1cccc(NC(=O)COc2ccccc2C)c1	ZTA counter 94 | Zta DNA confirm inactive | EBNA1 counter inactive
O=C(O)CC(C(=O)O)N1C(=O)/C(=C/c2ccc(-c3nc4ccccc4s3)o2)SC1=S (centres undefined)	ZTA counter 59 | Zta DNA confirm 64 | EBNA1 counter inactive
O=C(Nc1ccc(C(F)(F)F)cc1)C1CC(=O)N(c2ccc3c(c2)OCCO3)C1 (centres undefined)	ZTA counter 65, PolyA inh inconclusive | Zta DNA confirm inactive | EBNA1 counter inactive
O=C(Nc1cccc(S(=O)(=O)N2CCOCC2)c1)c1cc([N+](=O)[O-])ccc1N1CCOCC1	none (no result: NALP1 inh)
c1csc(-c2nc3ccccn3c2NC2CCCCC2)c1	none
CCN(CC)CCn1c(SCC(=O)Nc2ccc(F)cc2)nc2c(sc3ccccc32)c1=O	ZTA counter 38 (no result: dFosB act) | Zta DNA confirm inactive | EBNA1 counter inactive
Cc1ccc(C(=O)Oc2ccccc2N2C(=O)C3CCC(C)CC3C2=O)cc1 (centres undefined)	none
Cc1cccc(C)c1NC(=S)NCCc1ccccn1	ZTA counter 34 | Zta DNA confirm inactive | EBNA1 counter inactive
CCN1CCN(Cc2ccc(NC(=O)c3ccc(C)c(NC(=O)C(=O)c4c[nH]c5ccccc45)c3)cc2C(F)(F)F)CC1	ZTA counter 40! | Zta DNA confirm inactive | EBNA1 counter inactive
Oc1ccc(Br)cc1C=Nc1ccc(Cl)cc1	none
O=C(O)COc1ccc(C(NC(=O)c2c(F)cccc2F)NC(=O)c2c(F)cccc2F)cc1	none
CN(C)c1ccc(N/C=C/C(=O)c2ccccc2)cc1	ZTA counter 64 | Zta DNA confirm inactive | EBNA1 counter inactive
CCC(NS(=O)(=O)c1ccc(OC)cc1)C(=O)NCCc1ccccc1 (centres undefined)	none
CC1=NN(C(=O)c2ccccc2-n2cccc2)C(O)(C(F)(F)F)C1 (centres undefined)	none
CCOC(=O)Cc1csc(NC(=O)COc2ccccc2OCC)n1	ZTA counter 48 | Zta DNA confirm inactive | EBNA1 counter inactive
CNc1nc(Nc2ccc(C)c(Cl)c2)c2cnn(C)c2n1	none
CCNC(=O)N(C)C[C@H]1N[C@@](CC)(C(=O)OC)[C@H]2C(=O)N(Cc3ccccc3)C(=O)[C@@H]12	none (no result: NALP1 inh, EBNA-1 inh, ZTA counter, PolyA inh)
